Inconclusive results are not listed. Activity calls are given as the source filed them. Unless noted, calls follow the shape of the dose curve; as a rule, active = well fitted curve in the direction sought with a large enough effect; inconclusive = small, poorly fitted or top-dose-only effect, or another doubt; inactive = no such curve, though single readings can be large; an effect the other way counts as inactive or inconclusive.
Experiments:
[1] = target: Peroxisome proliferator-activated receptor gamma (Homo sapiens) (UniProt P37231); assay: qHTS assay for small molecule agonists of peroxisome proliferator-activated receptor gamma signaling (AID 588536; active = well fitted curve in the direction sought with a large enough effect in the signal ratio, with a control signal flat, not every such curve was filed as active; the % refers to the signal ratio;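 also: 0% = DMSO basal wells and 100% = rosiglitazone at 2 µM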)
Chain of Peroxisome proliferator-activated receptor gamma (Homo sapiens) (P37231 whole entry, looked up): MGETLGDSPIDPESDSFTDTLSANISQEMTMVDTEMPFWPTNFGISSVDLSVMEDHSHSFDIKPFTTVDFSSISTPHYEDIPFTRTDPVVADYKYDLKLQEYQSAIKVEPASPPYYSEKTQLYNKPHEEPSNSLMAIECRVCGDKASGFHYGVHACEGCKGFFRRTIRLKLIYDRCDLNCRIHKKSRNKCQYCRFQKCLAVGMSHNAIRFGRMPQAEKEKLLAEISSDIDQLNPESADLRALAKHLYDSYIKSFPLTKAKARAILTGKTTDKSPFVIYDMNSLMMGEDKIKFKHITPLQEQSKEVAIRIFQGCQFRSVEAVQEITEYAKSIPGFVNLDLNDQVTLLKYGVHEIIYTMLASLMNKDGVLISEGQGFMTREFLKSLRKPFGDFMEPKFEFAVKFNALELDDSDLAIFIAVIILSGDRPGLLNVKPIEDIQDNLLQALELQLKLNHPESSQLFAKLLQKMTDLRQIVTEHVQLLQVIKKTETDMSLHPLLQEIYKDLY
Summary of the method: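 PPAR-gamma-UAS-bla HEK293 cells in medium with 1% charcoal/dextran-treated FBS were exposed to compounds for 16 h at 37 C. Beta-lactamase activity was read with CCF4 substrate (405 nm excitation, 460/530 nm emission).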

[2] = target: Vitamin D3 receptor (Homo sapiens) (UniProt P11473); assay: qHTS assay for small molecule agonists of vitamin D receptor signaling (AID 588543; calls by dose curve;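 also: 0% = DMSO basal and 100% = reference agonist control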)
Chain of Vitamin D3 receptor (Homo sapiens) (P11473 whole entry, looked up): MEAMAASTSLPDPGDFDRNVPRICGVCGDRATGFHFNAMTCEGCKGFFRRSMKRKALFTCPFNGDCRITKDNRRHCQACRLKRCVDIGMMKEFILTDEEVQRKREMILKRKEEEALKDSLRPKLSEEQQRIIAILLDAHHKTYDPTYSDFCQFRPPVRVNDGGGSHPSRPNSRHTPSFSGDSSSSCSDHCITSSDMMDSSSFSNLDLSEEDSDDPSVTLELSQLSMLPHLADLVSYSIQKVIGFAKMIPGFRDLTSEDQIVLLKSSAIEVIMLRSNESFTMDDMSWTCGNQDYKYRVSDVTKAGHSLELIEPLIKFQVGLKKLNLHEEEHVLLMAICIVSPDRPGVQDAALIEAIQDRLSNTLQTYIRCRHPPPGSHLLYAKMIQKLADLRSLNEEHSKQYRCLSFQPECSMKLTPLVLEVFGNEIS
Summary of the method: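 Reporter cells (HEK293T, VDR-UAS-bla) were seeded in medium with 2% charcoal-stripped serum and incubated 5 h, then compounds in concentration series were added for 16 h at 37 °C. Stimulation was scaled between DMSO basal and 50 nM 1α,25-dihydroxyvitamin D3.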

[3] = qHTS assay for small molecule agonists of retinoid X receptor alpha signaling (AID 588544; calls by dose curve;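 as to activation: 0% = DMSO basal wells and 100% = reference agonist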); details: HEK293T RXRa-UAS-bla, beta-lactamase reporter, 18 h; 530 nm emission
[4] = target: Retinoic acid receptor RXR-alpha (Homo sapiens) (UniProt P19793); assay: as above
Chain of Retinoic acid receptor RXR-alpha (Homo sapiens) (P19793 whole entry, looked up): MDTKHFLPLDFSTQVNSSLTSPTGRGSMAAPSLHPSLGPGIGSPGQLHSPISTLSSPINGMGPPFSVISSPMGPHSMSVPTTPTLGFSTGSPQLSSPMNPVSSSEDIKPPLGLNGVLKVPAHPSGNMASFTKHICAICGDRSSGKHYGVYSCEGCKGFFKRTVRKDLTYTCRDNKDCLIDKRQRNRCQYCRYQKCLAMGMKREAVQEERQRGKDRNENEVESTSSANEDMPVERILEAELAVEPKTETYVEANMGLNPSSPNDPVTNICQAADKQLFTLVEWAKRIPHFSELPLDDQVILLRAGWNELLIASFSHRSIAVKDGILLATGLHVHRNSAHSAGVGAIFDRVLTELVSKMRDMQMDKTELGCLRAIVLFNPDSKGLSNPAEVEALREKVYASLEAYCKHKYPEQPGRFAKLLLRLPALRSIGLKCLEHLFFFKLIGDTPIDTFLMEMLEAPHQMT

[5] = target: Thyroid hormone receptor beta (Homo sapiens) (UniProt P10828); assay: qHTS assay for small molecule agonists of thyroid hormone receptor beta signaling (AID 588545; calls by dose curve)
Chain of Thyroid hormone receptor beta (Homo sapiens) (P10828 whole entry, looked up): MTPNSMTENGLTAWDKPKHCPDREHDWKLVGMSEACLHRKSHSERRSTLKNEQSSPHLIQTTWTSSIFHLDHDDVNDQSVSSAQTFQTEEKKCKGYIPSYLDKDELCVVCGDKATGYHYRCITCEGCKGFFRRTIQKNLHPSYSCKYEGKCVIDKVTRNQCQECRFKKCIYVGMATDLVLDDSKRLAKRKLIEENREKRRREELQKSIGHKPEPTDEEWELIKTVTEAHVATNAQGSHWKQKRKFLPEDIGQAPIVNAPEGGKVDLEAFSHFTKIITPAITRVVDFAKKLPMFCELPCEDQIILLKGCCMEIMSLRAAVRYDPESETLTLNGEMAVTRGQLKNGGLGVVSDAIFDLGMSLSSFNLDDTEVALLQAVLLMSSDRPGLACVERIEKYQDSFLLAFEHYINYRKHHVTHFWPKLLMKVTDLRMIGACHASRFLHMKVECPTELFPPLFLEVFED
Summary of the method: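 Cells (2500/well) were seeded, incubated 4 hrs at 37 C, dosed with a compound series, incubated 18 hrs, loaded with CCF4 dye for 2 hrs at RT, then read for fluorescence. Data were scaled between DMSO (0%) and 10 nM T3 (100%).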

[6] = qHTS assay for small molecule antagonists of retinoid X receptor alpha signaling (AID 588546; active = well fitted inhibition curve with a large enough effect in the signal ratio, with a control signal flat, not every such curve was filed as active; the % refers to the signal ratio;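 also: cells stimulated with 9-cis-retinoic acid as agonist; % is scaled to controls: 0 for no effect and ±100 for the full control effect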); details: HEK293T RXRa-UAS-bla, beta-lactamase ratio, antagonist mode; measured here: W530 green channel, cytotoxicity proxy
Summary of the method: (§1)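 Beta-lactamase reporter inhibition, read as CCF4 fluorescence ratio (ex 405, em 460/530 nm) after 2 h at RT. HEK293T UAS-bla cells, 2500/well, were stimulated with 9-cis-RA at 500 or 100 nM final alongside test compound for 18 h at 37 C.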

[7] = target: Retinoic acid receptor RXR-alpha (Homo sapiens) (UniProt P19793); assay: as above; details: HEK293T RXRa-UAS-bla, beta-lactamase ratio, antagonist mode
Summary of the method: as §1

[8] = target: Thyroid hormone receptor beta (Homo sapiens) (UniProt P10828); assay: qHTS assay for small molecule antagonists of thyroid hormone receptor beta signaling (AID 588547; active = well fitted inhibition curve with a large enough effect in the signal ratio, with a control signal flat, not every such curve was filed as active; the % refers to the signal ratio;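 also: cells stimulated with 0.4 nM T3 agonist during compound exposure; series mostly up to about 77 µM; % is scaled to controls: 0 for no effect and ±100 for the full control effect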); details: TR-UAS-bla HEK293, beta-lactamase ratio, antagonist mode, 18 h
Summary of the method: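 TR-UAS-bla GripTite HEK293 cells in 2% charcoal/dextran FBS medium; compounds 0.59 nM to 92 uM with T3 at 0.4nM final, 18 h at 37 C. Beta-lactamase read by CCF4 fluorescence (460/530 nm); Hill fits gave IC50 and efficacy.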

[9] = target: Voltage-gated inwardly rectifying potassium channel KCNH2 (Homo sapiens) (UniProt Q12809); assay: qHTS Assay for Small Molecule Inhibitors of the Human hERG Channel Activity (AID 588834);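 also: top concentration of the series differs between compounds; % is scaled to controls: 0 for no effect and ±100 for the full control effect; lower thallium flux fluorescence means stronger hERG block; nearly all actives have a fitted effect of over 50% in size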
Chain of Voltage-gated inwardly rectifying potassium channel KCNH2 (Homo sapiens) (Q12809 whole entry, looked up): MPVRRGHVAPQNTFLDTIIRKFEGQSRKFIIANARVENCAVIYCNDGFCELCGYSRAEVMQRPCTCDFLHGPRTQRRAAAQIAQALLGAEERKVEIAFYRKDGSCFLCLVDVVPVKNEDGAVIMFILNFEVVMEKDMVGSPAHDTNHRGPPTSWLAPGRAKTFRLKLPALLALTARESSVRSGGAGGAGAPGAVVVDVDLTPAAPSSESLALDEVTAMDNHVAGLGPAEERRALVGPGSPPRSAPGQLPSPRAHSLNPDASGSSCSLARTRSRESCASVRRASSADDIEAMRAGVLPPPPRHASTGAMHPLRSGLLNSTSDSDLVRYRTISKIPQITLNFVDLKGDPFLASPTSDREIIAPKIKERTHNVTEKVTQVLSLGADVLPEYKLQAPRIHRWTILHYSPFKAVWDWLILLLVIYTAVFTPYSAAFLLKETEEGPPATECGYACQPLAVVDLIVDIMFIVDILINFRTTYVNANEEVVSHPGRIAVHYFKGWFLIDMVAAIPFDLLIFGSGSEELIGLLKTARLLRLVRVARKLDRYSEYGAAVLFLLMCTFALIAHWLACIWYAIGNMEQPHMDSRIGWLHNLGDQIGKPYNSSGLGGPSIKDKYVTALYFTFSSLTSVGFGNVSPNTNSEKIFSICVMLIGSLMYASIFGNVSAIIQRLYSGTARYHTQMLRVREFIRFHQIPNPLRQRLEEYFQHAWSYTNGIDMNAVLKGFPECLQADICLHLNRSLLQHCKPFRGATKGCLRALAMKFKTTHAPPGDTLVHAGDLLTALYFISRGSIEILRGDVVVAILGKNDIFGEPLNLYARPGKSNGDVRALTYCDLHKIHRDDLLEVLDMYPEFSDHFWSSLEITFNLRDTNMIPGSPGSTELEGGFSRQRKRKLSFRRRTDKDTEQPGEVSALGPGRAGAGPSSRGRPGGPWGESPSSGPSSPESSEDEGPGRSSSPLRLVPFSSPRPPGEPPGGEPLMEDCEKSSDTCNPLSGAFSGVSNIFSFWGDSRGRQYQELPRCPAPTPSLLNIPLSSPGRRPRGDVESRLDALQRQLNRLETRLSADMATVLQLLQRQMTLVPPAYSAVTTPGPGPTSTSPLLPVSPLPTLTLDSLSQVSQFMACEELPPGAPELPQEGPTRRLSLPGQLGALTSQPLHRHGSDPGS
Summary of the method: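 hERG-BacMam U2OS, 2000 cells/well; 0.7X FluxOR loading 1 hr RT dark; cpd ~10 min 37 °C; stim buffer; FDSS fluorescence 2 min @ 1 s; AC50 Hill fit.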

[10] = qHTS assay for small molecule agonists of the antioxidant response element (ARE) signaling pathway (AID 651741; active = well fitted activation curve with a large enough effect in the signal ratio; the % refers to the signal ratio; also: potency is read from the fitted curve at half-maximal effect)
Summary of the method: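 HepG2 ARE-bla cells plated at 2,000 cells/well and incubated 5 h at 37 C/5% CO2 received 23 nL compound in DMSO. After 16 h at 37 C, LiveBLAzer B/G FRET substrate was applied for 2 h at room temperature and fluorescence read.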

[11] = qHTS assay for small molecule activators of the p53 signaling pathway (AID 651743; active = well fitted activation curve with a large enough effect in the signal ratio, not every such curve was filed as active; the % refers to the signal ratio; also: series mostly up to about 92 µM; % of control where 0% means no effect); details: HCT-116 p53RE-bla, beta-lactamase FRET ratio, 16 h; activation: stronger effect = higher value
Summary of the method: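 HCT-116 p53RE-bla, 4,000 cells/well; 5 h settle; cpd/DMSO 16 h, 37 C; LiveBLAzer B/G 2 h RT; fluorescence intensity.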

[12] = qHTS assay for small molecule activators of the nuclear factor-kappa B (NF-kB) signaling pathway (AID 651749; active = well fitted activation curve with a large enough effect in the signal ratio; the % refers to the signal ratio; also: series mostly up to about 77 µM; % of control where 0% means no effect); details: NF-kB-bla ME-180 cells, beta-lactamase FRET ratio, 16 h; activation: stronger effect = higher value
Summary of the method: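 Incubation lasted 16 hr at 37C in 5% CO2 after 23 nL compound addition to ME-180 NF-kB-bla cells. Activation appears as beta-lactamase-mediated FRET loss.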

[13] = qHTS assay for small molecule disruptors of the mitochondrial membrane potential - 5 hr assay (AID 651755; calls by dose curve; also: % is scaled to controls: 0 for no effect and ±100 for the full control effect; nearly all actives have a fitted effect of over 40% in size)
Summary of the method: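 HepG2 cells (2,000/well), attached overnight, exposed to compound 5 hr at 37C, then Mito-MPS dye 30 min. Fluorescence read for monomers (490/535 nm) and aggregates (540/590 nm).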

[14] = target: Tumor necrosis factor (Homo sapiens) (UniProt P01375); assay: qHTS assay to identify small molecules that stimulate Tumor Necrosis Factor-alpha (TNF-alpha) secretion (AID 651757; active = well fitted curve in the direction sought with a large enough effect in the signal ratio; the % refers to the signal ratio; also: 0% is about no effect)
Chain of Tumor necrosis factor (Homo sapiens) (P01375 whole entry, looked up): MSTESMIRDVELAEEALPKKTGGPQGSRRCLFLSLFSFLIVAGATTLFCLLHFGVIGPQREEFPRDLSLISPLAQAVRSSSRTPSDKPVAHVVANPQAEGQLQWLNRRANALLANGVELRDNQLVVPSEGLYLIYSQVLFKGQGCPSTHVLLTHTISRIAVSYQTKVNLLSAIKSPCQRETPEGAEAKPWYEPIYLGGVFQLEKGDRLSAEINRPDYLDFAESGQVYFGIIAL
Summary of the method: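 THP-1 cells were exposed to compounds for 17 hrs at 37 C, after which secreted TNF-alpha was measured by homogeneous HTRF (TR-FRET) using cryptate- and XL665-labeled anti-TNF-alpha antibodies, read after 3 hr at room temperature.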

[15] = qHTS assay to identify small molecules that stimulate interleukin-8 (IL-8) secretion (AID 651758; active = well fitted activation curve with a large enough effect in the signal ratio; the % refers to the signal ratio; also: 0% is about no effect)
Summary of the method: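 THP-1 cells (2000/well) exposed to compound 16 h at 37 C; secreted IL-8 then detected by HTRF with cryptate- and XL665-labelled anti-IL-8 antibody pair after 1-3 h at room temperature.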

[16] = qHTS assay for environmental chemicals that activate the Aryl hydrocarbon Receptor (AhR) signaling pathway (AID 651777); details: 1A2-DRE human hepatoma cells, luciferase, 24 h; activation: stronger effect = higher value; also: potency is read from the fitted curve at half-maximal effect; nearly all actives have a fitted effect of over 15% in size
Summary of the method: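 Stable CYP1A2 promoter/DRE-luciferase human hepatoma line treated 24 hr; One-Glo luminescence, 30 min RT.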

[17] = target: Peroxisome proliferator-activated receptor alpha (Homo sapiens) (UniProt Q07869); assay: qHTS assay for small molecule agonists of the peroxisome proliferator-activated receptor alpha (PPARalpha) signaling pathway (AID 651778); details: PathHunter PPARalpha complementation, chemiluminescence, 6 h; stronger effect = higher value; also: % of control where 0% means no effect
Chain of Peroxisome proliferator-activated receptor alpha (Homo sapiens) (Q07869 whole entry, looked up, the tested form may be a part): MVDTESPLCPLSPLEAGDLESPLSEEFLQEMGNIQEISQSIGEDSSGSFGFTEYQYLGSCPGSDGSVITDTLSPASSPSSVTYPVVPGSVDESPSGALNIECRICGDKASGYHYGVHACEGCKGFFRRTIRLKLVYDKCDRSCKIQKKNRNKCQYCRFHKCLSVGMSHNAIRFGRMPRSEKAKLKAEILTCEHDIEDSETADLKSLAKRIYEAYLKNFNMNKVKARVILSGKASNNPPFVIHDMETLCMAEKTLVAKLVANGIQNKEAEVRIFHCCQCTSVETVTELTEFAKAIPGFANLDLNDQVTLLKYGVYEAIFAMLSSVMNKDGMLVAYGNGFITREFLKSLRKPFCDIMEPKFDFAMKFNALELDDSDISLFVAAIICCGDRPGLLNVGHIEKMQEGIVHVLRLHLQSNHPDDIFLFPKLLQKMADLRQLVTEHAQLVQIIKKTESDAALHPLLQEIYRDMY
Summary of the method: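 Enzyme-fragment complementation assay in which ligand-bound PPARalpha translocates and forms an active enzyme that generates chemiluminescence. Cells were plated overnight, exposed to compound for 6 hr at 37 C, and then given detection reagent for 60 min at room temperature.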

[18] = target: Nuclear receptor ROR-gamma (Homo sapiens) (UniProt P51449); assay: qHTS assay for small molecule antagonists of the retinoid-related orphan receptor gamma (ROR-gamma) signaling pathway (AID 651802); also: series mostly up to about 92 µM; % is scaled to controls: 0 for no effect and ±100 for the full control effect; nearly all actives have a fitted effect of over 60% in size
Chain of Nuclear receptor ROR-gamma (Homo sapiens) (P51449 whole entry, looked up): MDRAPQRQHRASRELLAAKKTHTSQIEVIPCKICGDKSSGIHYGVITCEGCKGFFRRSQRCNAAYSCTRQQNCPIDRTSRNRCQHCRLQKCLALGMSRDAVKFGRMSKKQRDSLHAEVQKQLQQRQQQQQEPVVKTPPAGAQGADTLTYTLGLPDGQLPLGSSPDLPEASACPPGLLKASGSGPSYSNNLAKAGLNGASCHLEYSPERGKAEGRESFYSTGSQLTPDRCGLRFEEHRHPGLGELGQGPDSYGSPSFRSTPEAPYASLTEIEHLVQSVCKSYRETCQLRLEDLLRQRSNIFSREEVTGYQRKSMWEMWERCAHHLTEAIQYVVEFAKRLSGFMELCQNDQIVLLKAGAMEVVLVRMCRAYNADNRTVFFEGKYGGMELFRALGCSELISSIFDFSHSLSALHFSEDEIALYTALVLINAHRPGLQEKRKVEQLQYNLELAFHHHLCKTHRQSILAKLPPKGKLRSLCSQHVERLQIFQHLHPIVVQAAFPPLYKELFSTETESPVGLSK
Summary of the method: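 CHO cells carrying TET-inducible ROR-gamma and an ROR response element–luciferase reporter were exposed to compound, then induced with doxycycline. After 16hr at 37C, luminescence was read; lower signal indicates antagonism.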

[19] = qHTS assay for small molecule agonists of the antioxidant response element (ARE) signaling pathway measured by Nrf2-dependant transcriptional activity (AID 720636; active = well fitted curve in the direction sought with a large enough effect in the repeat runs; an effect the other way counts as inactive or inconclusive;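 also: HepG2 cells with an ARE-driven luciferase reporter; % of control where 0% means no effect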)
Summary of the method: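 Reporter gene assay, HepG2 ARE-luc: 16 hr compound, 37 C, 5% CO2; read-out luciferase luminescence.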

[20] = qHTS assay for small molecule agonists of the antioxidant response element (ARE) signaling pathway measured by Nrf2-dependant transcriptional activity - cell viability counter screen (AID 720653; active = well fitted curve in the direction sought with a large enough effect in the repeat runs; an effect the other way counts as inactive or inconclusive; also: % is scaled to controls: 0 for no effect and ±100 for the full control effect); details: ARE-bla HepG2 viability, CellTiter-Glo ATP luminescence, 16 h; stronger effect = lower value
Summary of the method: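 ARE-bla HepG2 cells treated with compounds for 16 h at 37C; this counter screen measures viability as intracellular ATP by CellTiter-Glo luminescence after 30 min at room temperature.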

[21] = qHTS assay for cell viability of HEK293 cells (AID 743288); details: ATP luminescence (CellTiter-Glo), 18 h; max response: stronger effect = lower value; also: % is scaled to controls: 0 for no effect and ±100 for the full control effect; nearly all actives have a fitted effect of over 50% in size
Summary of the method: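 HEK293 parental, 2,000 cells/well; ≥5 h pre-incubation 37 C; pintool compound addition; 18 h, 37 C; CellTiter-Glo 30 min RT; luminescence read.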

[22] = qHTS assay for cell viability of the p53RE-bla HCT-116 cell line (AID 743292); also: % is scaled to controls: 0 for no effect and ±100 for the full control effect; nearly all actives have a fitted effect of over 55% in size
Summary of the method: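 Readout: CellTiter-Glo luminescence after 30 min RT. Treatment: compounds in DMSO, 16 h, 37 C. Cells: CellSensor p53RE-bla HCT-116, 4,000/well, preincubated 5 h.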

[23] = target: Nuclear receptor subfamily 1 group I member 2 (Rattus norvegicus) (UniProt Q9R1A7); assay: qHTS assay for small molecule activators of the rat pregnane X receptor (rPXR) signaling pathway (AID 651751; call rule not given here; also: 0% is about no effect); details: rPXR reporter cells, luciferase (One-Glo), 24 h
Chain of Nuclear receptor subfamily 1 group I member 2 (Rattus norvegicus) (Q9R1A7 whole entry, looked up): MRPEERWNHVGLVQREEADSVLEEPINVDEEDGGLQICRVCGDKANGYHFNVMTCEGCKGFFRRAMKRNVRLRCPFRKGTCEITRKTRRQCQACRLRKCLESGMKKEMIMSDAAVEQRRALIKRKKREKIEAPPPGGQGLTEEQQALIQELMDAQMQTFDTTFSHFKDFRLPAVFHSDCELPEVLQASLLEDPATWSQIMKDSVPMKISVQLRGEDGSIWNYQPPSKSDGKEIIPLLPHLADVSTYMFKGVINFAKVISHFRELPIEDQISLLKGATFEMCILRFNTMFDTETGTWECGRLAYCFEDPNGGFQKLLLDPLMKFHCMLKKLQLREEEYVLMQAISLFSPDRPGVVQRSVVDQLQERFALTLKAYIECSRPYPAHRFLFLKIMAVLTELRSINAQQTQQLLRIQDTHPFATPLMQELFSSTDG

S=C=Nc1cccc2ccccc12
6.51%: max response [3]
-0.704%: max response [6]
inactive: outcome [1] | outcome [2] | Potency [4] | outcome [5] | max response [7] 3.59% | activity change % (negative = inhibition) [8] -1.91% | Potency [9] | activation [11] 3.44% | activation [12] 2.04% | Potency [13] | outcome [14] | Potency [15] | max response [17] 5.47% | Potency [18] | outcome [19] | max response [20] -2.47% | max response [21] 0.149% | Potency [22] | max response [23] 5.78%
active: Potency [10] 47.3 µM | Potency [16] 50.1 µM
